The list is not random: actives were taken first. Their share in the collection is about 27%.
CYP2C19 inhib = human CYP2C19 inhibition; CYP2C19 Supersomes, luciferin-H EGE luminescence, 30 min; inhibition, % at 5 µM; hit rate 21% among 96,000; AID 778; P33261;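 active means CYP2C19 inhibition above a set limit at 5 µM in the primary screen, cut at about 50% in these data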
CYP2C9 act = CYP2C9 (human) activation; P11712; recombinant CYP2C9, luciferin-H conversion, luminescence; stronger effect = higher value; factor 1 = untreated enzyme, 0 = blocked; activation factor at 5 µM; AID 1024; hit rate 1.4% among 96,000;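 active means activation factor of 2 or more for CYP2C9 at a 5 µM dose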
sEH act = activators of human soluble epoxide hydrolase; hit rate 0.04% among 91,000; AID 717; purified human sEH enzymatic activity, activator screen; P34913; activation, % at 2 µM; in the data active means activation above about 37%
Target sequence (P34913 whole entry, looked up): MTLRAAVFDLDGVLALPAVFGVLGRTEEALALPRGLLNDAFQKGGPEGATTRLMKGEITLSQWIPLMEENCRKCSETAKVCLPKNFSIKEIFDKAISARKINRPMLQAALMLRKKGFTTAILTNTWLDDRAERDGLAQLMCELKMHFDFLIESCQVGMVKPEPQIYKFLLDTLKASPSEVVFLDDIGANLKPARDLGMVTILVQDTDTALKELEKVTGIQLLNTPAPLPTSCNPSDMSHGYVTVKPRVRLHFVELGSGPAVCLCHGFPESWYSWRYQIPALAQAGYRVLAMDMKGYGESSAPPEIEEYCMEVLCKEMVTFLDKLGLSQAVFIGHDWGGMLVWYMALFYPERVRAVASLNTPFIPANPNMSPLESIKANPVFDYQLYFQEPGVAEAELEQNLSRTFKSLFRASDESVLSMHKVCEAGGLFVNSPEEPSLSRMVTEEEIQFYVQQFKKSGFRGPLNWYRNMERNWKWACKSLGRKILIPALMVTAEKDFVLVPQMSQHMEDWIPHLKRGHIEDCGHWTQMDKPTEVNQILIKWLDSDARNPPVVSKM
CYP2C9 inh = human CYP2C9 inhibition. CYP2C9 Supersomes, luciferin-H conversion, luminescence. inhibition, % at 5 µM. P11712. AID 777. hit rate 20% among 96,000;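 active means blocking of liver enzyme CYP2C9 beyond about 50% at 5 µM, limit read from the data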
CYP2C19 act = cytochrome P450 2C19 (human) activation. P33261. recombinant CYP2C19, luciferin-H EGE luminescence; stronger effect = higher value; 0 = fully inhibited enzyme, 1 = untreated enzyme. activation factor at 5 µM. 96,000 tested, under 10 active;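 active means activation factor of at least 2 at 5 µM in the primary screen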
sEH inh = inhibitors of human soluble epoxide hydrolase; inhibition, % at 2 µM; P34913; recombinant human sEH enzymatic activity assay; AID 707; hit rate 0.34% among 91,000; in the data active means inhibition above about 80%
Large screens that a line does not name were inactive.

COc1ccc(NC(=O)N2CCC(c3ccccc3)C2)c(OC)c1 (stereo unspecified)	CYP2C19 inhib 85, CYP2C9 act 2.1
O=S(=O)(N1CCCCC1)N1CCN(c2ccc(F)cc2)CC1	CYP2C19 inhib 58
Cc1nc2sc(C(c3cccs3)N3CCC(C(N)=O)CC3)c(O)n2n1 (stereo unspecified)	none
CCOc1ccc(CCNC(=O)C2CCN(c3nn4c(=O)cc(C)nc4s3)CC2)cc1OCC	CYP2C19 inhib 54.2, CYP2C9 inh 57.0 (no result: sEH act, sEH inh)
Cn1nc(C(=O)NC2=NCCS2)ccc1=O	none
CCOC(=O)C1=C(C)Nc2ncnn2C1c1ccc(N(C)C)cc1 (stereo unspecified)	none (no result: sEH act, sEH inh)
C=C(C)c1ccc(C(C)(C)NC(=O)N(Cc2ccccc2)Cc2ccco2)cc1	none
O=C1C2Sc3[nH]c(=O)sc3C(c3ccccc3)C2C(=O)N1c1ccccc1 (stereo unspecified)	CYP2C19 inhib 57
O=C1OC(NC(=O)c2ccccc2)C(n2cc(CO)nn2)=C1Cl (stereo unspecified)	CYP2C9 inh 66
COc1ccc(Cl)cc1S(=O)(=O)N1CCN(c2ccc(F)cc2)CC1	CYP2C19 inhib 98, CYP2C9 act 3.2
Brc1ccc(-c2cn3c(n2)CCc2ccc4cccnc4c2-3)cc1	none
CCc1nnc(NC(=O)CN2CCN(C3CCCCC3)CC2)s1	none
N#CC(c1ccccc1)c1ccc(C(=O)c2ccc(F)cc2)cc1 (stereo unspecified)	CYP2C19 inhib 91.0, CYP2C9 inh 99.2
O=C(c1ccccc1)N1CCN(c2ccc(Cl)cc2)CC1	CYP2C19 inhib 98, CYP2C9 inh 68 (no result: sEH act, sEH inh)
CCCC(=O)c1c[nH]c(C(=O)NCc2ccco2)c1	none
CN(C)c1nc(N)nc(CSc2nc3cc(Cl)ccc3o2)n1	none
COC(=O)c1ccc(C(=O)Nc2ccc3nc(-c4cccnc4)[nH]c3c2)cc1	CYP2C9 inh 67
CC12CCC(c3c(CO)nn(-c4ccccc4)c31)C2(C)C (stereo unspecified)	CYP2C19 inhib 59
CCOC(=O)N1CCN(C(=O)c2cccc(-n3c(=S)[nH]c4cc(Cl)ccc4c3=O)c2)CC1	none
O=C1CN(C(=O)OCc2ccccc2)c2ccccc2N1	CYP2C19 inhib 69
COCCCn1c(SCC(=O)OC2CCCCC2)nnc1-c1ccco1	CYP2C9 act 2.2
CCOc1ccc(OC(=O)c2cccnc2)cc1	none
O=C(CSc1nc2cccnc2n1Cc1ccccc1)NCc1ccco1	CYP2C19 inhib 58
CC12CC(c3ccccc3O1)N(C(=O)c1ccc(Br)o1)C(=O)N2c1ccccc1 (stereo unspecified)	CYP2C9 inh 62
CC(C)(C)NC(=O)CSC(=Nc1ccc(F)cc1)NC#N	CYP2C19 inhib 72 (no result: sEH act, sEH inh)
Cn1c(N2CCN(C(=O)NC34CC5CC(CC(C5)C3)C4)CC2)nc2ccccc21	none (no result: CYP2C19 inhib, CYP2C9 act, CYP2C9 inh, CYP2C19 act)
CCn1c(Cn2nnc(-c3ccccc3)n2)nnc1SCC(=O)Nc1cccc(C(C)=O)c1	CYP2C19 inhib 69.7
Cc1ccc(-c2nn(CC(=O)N(C)C)c(=O)c3ccccc23)cc1S(=O)(=O)N(C)C	CYP2C9 inh 62
O=c1[nH]c2ccccc2c(=O)n1Cc1ccco1	none
COc1cccc(NC(=O)CSc2nc3c(c(-c4ccco4)c2C#N)CCCC3)c1	CYP2C9 inh 52.8
CC(C)(C)n1cnc2cc(NS(=O)(=O)c3ccccc3)ccc21	CYP2C19 inhib 79
CCOC(=O)c1c(C)[nH]c(C(=O)Cn2nnc(-c3ccc(Cl)cc3)n2)c1C	none
CC(C)C(NC(=O)CSc1ccc(Cl)cc1)C(C)C	CYP2C19 inhib 100, CYP2C9 inh 66
CCOC(=O)c1sc(N)c(C#N)c1CSc1nc2ccc(C)cc2[nH]1	CYP2C19 inhib 77, CYP2C9 inh 76
O=[N+]([O-])c1ccc(Oc2cccc(F)c2)c2ccncc12	CYP2C19 inhib 85, CYP2C9 inh 83
CCOC(=O)c1cnn(-c2ccccc2)c1-c1ccccc1	none
CCCCn1c(NCc2ccccn2)nc2ccccc21	none
C=C(c1ccc(O)cc1)c1ccc(O)cc1	CYP2C19 inhib 96, CYP2C9 inh 98
CC1=C(C(=O)NCc2ccccn2)C2(CCC(C)CC2)OC1=O (stereo unspecified)	CYP2C19 inhib 77
Cc1nc2cc(-c3ccc(Cl)cc3)nn2c(C)c1CCC(=O)NCc1ccco1	CYP2C19 inhib 79
Cc1ccc(Cl)cc1N1CCN(C(=O)Cc2cn(C)c3ccccc23)CC1	CYP2C19 inhib 53
Cc1ccccc1-n1nnnc1SC1CCOC1=O (stereo unspecified)	CYP2C19 inhib 58.6, CYP2C9 act 2.2 (no result: sEH act, sEH inh)
CCc1c(C)sc(NC(=O)c2ccco2)c1C(=O)N1CCCCC1	none
CCOC(=O)c1cccc(NC(=O)CSc2nnc(COc3ccccc3)n2CC)c1	CYP2C19 inhib 57.8, CYP2C9 inh 62.6
COc1ccc(CCNC(=O)CSc2nc3cc(Cl)ccc3o2)cc1OC	CYP2C9 inh 66
CC(C)N(Cc1nc(-c2ccc(Cl)cc2)no1)C(=O)C(c1ccccc1)c1ccccc1	CYP2C9 inh 54
O=C(CCNc1ccc(Cl)c(C(F)(F)F)c1)c1ccco1	CYP2C19 inhib 76
COc1ccc(S(=O)(=O)Nc2ccc(F)cc2)cc1N(C)S(=O)(=O)c1ccc(Cl)cc1	CYP2C19 inhib 52.3, CYP2C9 inh 66.8
Cc1cc(C)n(-c2ncc(-c3ccccc3)nn2)n1	none
CC1=C(C(=O)OC(C)C)C(c2ccccn2)n2ncnc2N1 (stereo unspecified)	none
CC1(C(=O)O)CCC(C(=O)Nc2ccc(S(N)(=O)=O)cc2)C1(C)C (stereo unspecified)	none
Cc1cccc(-n2c(CCN3C(=O)c4ccccc4C3=O)nc3ccccc3c2=O)n1	none
CC1CN=C(N(C(=O)Nc2ccccc2)c2ccc(S(=O)(=O)N3CCOCC3)cc2)S1 (stereo unspecified)	none
c1csc(-c2nc3nc4ccccc4nc3n2Cc2ccc3c(c2)OCO3)c1	CYP2C19 inhib 90, CYP2C9 inh 96
COc1ccc(OC)c(C2CC(=O)c3c([nH]c(C(=O)OCC4CCCO4)c3C)C2)c1 (stereo unspecified)	CYP2C9 inh 66
CCOC(=O)N1CCN(C(=O)CSCC(=O)Nc2nc(-c3ccc4c(c3)OCO4)cs2)CC1	CYP2C9 inh 73
Cc1ccc2c(c1)N(CCCC(=O)NCCC1=CCCCC1)C(=O)CO2	CYP2C19 inhib 59.1, CYP2C9 inh 57.9
COc1ccc(C(c2nnnn2Cc2ccccc2)N2CCN(c3nc4ccccc4s3)CC2)cc1OC (stereo unspecified)	none (no result: CYP2C19 inhib, CYP2C9 act, CYP2C9 inh, CYP2C19 act)
COc1ccc(C(=S)N2CCCCCC2)cc1	none (no result: CYP2C19 inhib, CYP2C9 act, CYP2C9 inh, CYP2C19 act)
COC(=O)c1ccc(NC(=O)CN(Cc2ccc(Cl)cc2)S(C)(=O)=O)cc1	CYP2C19 inhib 94.6, CYP2C9 inh 81.6

Source: PubChem BioAssay (several laboratories)
